T1: CAPN2 513-700 EF-hand_8 (domain begin residue: 513, domain end residue: 700), P17655
T1 chain: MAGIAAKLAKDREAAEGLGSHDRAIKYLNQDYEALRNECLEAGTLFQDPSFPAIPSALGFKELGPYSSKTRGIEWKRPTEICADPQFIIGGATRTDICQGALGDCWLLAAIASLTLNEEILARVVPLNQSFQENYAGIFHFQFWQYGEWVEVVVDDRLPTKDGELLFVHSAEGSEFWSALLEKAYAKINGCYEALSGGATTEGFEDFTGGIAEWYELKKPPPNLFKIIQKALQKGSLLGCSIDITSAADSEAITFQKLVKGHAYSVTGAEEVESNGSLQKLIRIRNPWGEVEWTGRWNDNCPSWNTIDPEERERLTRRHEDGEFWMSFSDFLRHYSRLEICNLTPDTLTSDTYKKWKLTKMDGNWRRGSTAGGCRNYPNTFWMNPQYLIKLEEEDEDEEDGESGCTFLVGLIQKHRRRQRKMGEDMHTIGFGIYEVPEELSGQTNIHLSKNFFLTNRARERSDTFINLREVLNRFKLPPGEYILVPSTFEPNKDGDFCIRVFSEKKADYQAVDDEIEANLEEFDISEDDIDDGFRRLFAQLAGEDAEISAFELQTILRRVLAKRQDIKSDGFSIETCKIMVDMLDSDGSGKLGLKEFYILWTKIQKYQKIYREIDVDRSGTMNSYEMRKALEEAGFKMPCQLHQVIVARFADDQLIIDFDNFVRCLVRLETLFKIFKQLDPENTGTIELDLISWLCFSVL

T2: ARID4A 568-634 Tudor-knot (domain begin residue: 568, domain end residue: 634), P29374
T2 chain: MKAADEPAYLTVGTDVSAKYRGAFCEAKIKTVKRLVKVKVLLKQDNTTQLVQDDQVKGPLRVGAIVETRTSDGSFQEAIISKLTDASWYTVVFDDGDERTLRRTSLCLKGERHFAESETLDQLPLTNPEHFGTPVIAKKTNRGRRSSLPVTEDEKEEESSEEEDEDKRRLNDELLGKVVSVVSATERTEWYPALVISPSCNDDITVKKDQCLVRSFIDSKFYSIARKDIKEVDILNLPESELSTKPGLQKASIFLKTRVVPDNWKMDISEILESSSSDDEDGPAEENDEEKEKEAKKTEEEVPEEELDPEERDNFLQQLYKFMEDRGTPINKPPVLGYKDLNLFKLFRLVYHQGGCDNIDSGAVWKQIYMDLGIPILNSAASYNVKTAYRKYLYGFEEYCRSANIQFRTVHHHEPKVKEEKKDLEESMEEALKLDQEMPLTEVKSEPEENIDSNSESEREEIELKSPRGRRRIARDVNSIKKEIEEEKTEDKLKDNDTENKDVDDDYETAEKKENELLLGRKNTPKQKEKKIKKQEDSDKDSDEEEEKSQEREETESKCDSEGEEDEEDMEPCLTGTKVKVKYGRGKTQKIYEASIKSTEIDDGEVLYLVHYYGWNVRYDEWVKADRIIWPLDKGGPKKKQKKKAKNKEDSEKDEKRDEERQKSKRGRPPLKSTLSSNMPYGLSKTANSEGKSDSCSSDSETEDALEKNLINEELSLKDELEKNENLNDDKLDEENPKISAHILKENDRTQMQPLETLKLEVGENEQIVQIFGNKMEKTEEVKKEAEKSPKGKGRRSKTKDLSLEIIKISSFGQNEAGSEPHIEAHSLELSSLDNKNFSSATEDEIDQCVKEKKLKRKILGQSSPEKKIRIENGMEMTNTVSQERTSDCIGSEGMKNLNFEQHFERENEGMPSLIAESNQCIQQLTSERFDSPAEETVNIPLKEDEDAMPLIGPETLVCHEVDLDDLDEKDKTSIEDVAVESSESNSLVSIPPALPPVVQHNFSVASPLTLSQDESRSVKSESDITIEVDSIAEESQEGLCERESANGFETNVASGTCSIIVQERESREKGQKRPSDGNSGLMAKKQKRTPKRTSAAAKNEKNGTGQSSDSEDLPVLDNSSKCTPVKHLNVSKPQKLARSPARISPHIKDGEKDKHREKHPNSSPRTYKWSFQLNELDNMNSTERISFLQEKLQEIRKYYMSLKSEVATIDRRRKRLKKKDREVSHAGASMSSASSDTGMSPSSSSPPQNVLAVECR

T3: LBR 1-67 LBR_tudor (domain begin residue: 1, domain end residue: 67), Q14739
T3 chain: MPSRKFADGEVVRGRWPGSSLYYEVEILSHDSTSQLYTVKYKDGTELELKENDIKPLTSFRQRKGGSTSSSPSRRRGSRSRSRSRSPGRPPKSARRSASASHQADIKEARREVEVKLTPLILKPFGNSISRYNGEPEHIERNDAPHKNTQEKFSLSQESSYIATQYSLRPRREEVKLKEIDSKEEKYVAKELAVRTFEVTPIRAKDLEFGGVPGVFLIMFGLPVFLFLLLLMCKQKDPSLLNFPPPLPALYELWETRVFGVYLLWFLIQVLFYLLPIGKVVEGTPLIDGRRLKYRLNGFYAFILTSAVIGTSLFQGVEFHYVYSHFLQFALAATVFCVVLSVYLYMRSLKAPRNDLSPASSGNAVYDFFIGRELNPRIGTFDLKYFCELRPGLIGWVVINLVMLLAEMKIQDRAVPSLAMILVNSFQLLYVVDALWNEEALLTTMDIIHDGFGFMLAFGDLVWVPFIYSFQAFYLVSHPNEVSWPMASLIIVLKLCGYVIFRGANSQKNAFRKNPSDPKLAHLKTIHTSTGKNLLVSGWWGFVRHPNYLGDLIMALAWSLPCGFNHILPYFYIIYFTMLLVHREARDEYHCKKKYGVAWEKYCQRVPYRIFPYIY

T4: SND1 650-910 TUDOR+SNase (domain begin residue: 650, domain end residue: 910), Q7KZF4
T4 chain: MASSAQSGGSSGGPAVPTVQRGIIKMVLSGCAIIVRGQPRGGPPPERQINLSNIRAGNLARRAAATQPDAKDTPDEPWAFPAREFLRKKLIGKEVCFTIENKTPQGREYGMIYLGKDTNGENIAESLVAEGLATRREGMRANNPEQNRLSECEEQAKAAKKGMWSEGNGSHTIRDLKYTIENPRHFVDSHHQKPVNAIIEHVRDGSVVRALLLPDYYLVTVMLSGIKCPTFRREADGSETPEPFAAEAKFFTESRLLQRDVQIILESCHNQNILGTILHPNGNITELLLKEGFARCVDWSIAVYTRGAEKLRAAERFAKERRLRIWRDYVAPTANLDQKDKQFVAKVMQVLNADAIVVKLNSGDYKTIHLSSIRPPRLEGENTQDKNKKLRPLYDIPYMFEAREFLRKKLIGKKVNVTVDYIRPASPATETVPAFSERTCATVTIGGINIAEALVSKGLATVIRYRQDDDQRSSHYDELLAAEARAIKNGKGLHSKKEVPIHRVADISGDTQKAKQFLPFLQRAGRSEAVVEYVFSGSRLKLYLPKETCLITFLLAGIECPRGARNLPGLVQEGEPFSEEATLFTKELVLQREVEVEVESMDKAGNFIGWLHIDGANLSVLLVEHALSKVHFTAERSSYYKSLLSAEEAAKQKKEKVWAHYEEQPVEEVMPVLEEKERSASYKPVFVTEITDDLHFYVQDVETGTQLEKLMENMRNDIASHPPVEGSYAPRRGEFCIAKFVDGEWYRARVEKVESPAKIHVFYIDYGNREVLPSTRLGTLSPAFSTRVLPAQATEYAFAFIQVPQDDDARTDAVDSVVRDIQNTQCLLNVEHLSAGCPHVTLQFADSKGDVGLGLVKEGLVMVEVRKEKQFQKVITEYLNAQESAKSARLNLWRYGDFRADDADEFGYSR

T5: TDRD1 261-449 TUDOR (domain begin residue: 261, domain end residue: 449), Q9BXT4
T5 chain: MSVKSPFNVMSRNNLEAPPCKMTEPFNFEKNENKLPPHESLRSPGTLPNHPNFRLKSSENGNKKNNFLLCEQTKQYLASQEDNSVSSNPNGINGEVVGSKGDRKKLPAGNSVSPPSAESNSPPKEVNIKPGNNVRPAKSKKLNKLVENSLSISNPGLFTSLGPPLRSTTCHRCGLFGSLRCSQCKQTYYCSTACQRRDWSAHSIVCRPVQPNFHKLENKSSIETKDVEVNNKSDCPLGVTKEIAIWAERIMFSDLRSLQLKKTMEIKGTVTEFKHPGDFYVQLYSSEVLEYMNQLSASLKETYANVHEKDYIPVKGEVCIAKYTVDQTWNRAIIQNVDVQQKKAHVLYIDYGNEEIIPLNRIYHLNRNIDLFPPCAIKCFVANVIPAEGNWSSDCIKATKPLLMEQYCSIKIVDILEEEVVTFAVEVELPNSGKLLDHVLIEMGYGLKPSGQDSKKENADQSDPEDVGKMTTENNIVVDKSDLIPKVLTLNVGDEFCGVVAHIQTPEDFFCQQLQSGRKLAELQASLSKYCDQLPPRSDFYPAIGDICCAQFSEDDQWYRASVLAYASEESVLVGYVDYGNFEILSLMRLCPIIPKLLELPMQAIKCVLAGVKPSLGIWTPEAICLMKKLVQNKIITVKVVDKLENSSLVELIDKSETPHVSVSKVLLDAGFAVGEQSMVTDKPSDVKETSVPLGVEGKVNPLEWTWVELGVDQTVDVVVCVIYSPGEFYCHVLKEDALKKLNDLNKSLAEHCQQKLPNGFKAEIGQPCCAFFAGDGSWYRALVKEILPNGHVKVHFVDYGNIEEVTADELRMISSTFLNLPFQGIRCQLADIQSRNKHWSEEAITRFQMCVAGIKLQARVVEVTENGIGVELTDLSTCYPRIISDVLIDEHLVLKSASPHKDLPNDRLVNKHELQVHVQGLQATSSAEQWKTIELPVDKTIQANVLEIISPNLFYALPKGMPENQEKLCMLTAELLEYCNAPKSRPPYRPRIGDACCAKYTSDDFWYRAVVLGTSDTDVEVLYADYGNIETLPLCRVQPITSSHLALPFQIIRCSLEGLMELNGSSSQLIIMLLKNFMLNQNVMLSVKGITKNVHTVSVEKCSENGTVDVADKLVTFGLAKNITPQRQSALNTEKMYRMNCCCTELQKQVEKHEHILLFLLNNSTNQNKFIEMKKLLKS

T6: ZGPAT 120-268 zf-CCCH+TUDOR (domain begin residue: 120, domain end residue: 268), Q8N5A5
T6 chain: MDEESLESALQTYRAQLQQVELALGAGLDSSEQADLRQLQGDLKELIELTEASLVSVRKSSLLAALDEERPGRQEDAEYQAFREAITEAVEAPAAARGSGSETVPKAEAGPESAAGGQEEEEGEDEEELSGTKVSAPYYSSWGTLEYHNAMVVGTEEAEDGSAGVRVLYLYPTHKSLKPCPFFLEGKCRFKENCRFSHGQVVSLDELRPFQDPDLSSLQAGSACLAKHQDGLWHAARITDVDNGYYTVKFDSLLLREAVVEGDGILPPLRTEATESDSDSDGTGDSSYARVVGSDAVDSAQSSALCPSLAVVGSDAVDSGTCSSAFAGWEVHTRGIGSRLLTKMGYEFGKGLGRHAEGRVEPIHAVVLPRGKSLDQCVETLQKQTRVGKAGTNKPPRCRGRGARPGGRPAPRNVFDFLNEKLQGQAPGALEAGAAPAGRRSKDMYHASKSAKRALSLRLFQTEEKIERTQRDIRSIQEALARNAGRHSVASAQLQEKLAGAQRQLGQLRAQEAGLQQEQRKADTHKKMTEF


Target: T1, CAPN2 513-700 EF-hand_8 (domain begin …
Experiment: phage ELISA signal ratio (GST-PRM binding over GST background); higher = stronger binding of peptide-phage to the PRM
Method: (§1)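 Phage-displayed random hexadecapeptides (Cys-free, flanked by invariant Gly linkers, fused to the M13 P8 major coat protein) were selected over 5 rounds against GST-fused human PRM domains. Individual clones from rounds 4-5 were tested by phage ELISA, and positive clones binding the target but not GST were sequenced. Values are the ELISA signal ratio of target over background (GST); the background signal is given separately.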

| Binder | phage ELISA signal ratio |
| --- | --- |
| GDWEWVERWLEMHLLE | 12.6 |

Target: T2, ARID4A 568-634 Tudor-knot (domain begin …
Experiment: as above
Method: as §1

| Binder | phage ELISA signal ratio |
| --- | --- |
| WGWDEMLNDPEIMRIV | 12.7 |

target: KMT2C 1055-1137 PHD (domain begin residue: 1055, domain end residue: 1137); experiment: as above
Method: as §1

| Binder | phage ELISA signal ratio |
| --- | --- |
| WGWDEMLNDPEIMRIV | 8.35 |

Target: T3, LBR 1-67 LBR_tudor (domain begin …
Experiment: as above
Method: as §1

| Binder | phage ELISA signal ratio |
| --- | --- |
| WGWDEMLNDPEIMRIV | 7.63 |

target: PAF1 165-376 Paf1 (domain begin residue: 165, domain end residue: 376), Q8N7H5; experiment: as above
Method: as §1

| Binder | phage ELISA signal ratio |
| --- | --- |
| WGWDEMLNDPEIMRIV | 6.83 |

target: RBBP8 722-897 SAE2 (domain begin residue: 722, domain end residue: 897), Q99708; experiment: as above
Method: as §1

Chain of RBBP8 722-897 SAE2 (domain begin residue: 722, domain end residue: 897), Q99708 (Q99708 whole entry): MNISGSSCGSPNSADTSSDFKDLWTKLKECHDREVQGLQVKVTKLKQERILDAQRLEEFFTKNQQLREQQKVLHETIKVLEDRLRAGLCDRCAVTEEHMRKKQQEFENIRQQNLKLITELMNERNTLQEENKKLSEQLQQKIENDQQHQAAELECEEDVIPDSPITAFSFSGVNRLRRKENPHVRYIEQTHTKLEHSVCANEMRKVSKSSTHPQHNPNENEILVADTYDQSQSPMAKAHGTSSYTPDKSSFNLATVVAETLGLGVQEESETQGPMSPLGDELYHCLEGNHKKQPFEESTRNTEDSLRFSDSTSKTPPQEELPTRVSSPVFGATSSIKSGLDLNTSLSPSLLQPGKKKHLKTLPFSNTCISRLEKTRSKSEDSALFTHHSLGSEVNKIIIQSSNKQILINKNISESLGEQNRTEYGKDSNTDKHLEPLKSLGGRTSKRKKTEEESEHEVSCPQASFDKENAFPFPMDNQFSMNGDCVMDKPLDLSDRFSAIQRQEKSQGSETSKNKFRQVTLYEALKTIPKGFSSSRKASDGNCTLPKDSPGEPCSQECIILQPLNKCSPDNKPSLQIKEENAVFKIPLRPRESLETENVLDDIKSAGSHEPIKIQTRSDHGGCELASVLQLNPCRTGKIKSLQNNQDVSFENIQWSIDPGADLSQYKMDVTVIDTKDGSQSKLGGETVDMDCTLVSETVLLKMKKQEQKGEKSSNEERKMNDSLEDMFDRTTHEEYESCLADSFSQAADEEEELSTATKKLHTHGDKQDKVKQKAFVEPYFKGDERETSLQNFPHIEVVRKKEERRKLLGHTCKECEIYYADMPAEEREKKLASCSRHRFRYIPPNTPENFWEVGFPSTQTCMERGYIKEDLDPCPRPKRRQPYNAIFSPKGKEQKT

| Binder | phage ELISA signal ratio |
| --- | --- |
| WGWDEMLNDPEIMRIV | 6.44 |

target: SETD1A 2-220 RRM_1 (domain begin residue: 2, domain end residue: 220), O15047; experiment: as above
Method: as §1

Chain of SETD1A 2-220 RRM_1 (domain begin residue: 2, domain end residue: 220), O15047 (O15047 whole entry): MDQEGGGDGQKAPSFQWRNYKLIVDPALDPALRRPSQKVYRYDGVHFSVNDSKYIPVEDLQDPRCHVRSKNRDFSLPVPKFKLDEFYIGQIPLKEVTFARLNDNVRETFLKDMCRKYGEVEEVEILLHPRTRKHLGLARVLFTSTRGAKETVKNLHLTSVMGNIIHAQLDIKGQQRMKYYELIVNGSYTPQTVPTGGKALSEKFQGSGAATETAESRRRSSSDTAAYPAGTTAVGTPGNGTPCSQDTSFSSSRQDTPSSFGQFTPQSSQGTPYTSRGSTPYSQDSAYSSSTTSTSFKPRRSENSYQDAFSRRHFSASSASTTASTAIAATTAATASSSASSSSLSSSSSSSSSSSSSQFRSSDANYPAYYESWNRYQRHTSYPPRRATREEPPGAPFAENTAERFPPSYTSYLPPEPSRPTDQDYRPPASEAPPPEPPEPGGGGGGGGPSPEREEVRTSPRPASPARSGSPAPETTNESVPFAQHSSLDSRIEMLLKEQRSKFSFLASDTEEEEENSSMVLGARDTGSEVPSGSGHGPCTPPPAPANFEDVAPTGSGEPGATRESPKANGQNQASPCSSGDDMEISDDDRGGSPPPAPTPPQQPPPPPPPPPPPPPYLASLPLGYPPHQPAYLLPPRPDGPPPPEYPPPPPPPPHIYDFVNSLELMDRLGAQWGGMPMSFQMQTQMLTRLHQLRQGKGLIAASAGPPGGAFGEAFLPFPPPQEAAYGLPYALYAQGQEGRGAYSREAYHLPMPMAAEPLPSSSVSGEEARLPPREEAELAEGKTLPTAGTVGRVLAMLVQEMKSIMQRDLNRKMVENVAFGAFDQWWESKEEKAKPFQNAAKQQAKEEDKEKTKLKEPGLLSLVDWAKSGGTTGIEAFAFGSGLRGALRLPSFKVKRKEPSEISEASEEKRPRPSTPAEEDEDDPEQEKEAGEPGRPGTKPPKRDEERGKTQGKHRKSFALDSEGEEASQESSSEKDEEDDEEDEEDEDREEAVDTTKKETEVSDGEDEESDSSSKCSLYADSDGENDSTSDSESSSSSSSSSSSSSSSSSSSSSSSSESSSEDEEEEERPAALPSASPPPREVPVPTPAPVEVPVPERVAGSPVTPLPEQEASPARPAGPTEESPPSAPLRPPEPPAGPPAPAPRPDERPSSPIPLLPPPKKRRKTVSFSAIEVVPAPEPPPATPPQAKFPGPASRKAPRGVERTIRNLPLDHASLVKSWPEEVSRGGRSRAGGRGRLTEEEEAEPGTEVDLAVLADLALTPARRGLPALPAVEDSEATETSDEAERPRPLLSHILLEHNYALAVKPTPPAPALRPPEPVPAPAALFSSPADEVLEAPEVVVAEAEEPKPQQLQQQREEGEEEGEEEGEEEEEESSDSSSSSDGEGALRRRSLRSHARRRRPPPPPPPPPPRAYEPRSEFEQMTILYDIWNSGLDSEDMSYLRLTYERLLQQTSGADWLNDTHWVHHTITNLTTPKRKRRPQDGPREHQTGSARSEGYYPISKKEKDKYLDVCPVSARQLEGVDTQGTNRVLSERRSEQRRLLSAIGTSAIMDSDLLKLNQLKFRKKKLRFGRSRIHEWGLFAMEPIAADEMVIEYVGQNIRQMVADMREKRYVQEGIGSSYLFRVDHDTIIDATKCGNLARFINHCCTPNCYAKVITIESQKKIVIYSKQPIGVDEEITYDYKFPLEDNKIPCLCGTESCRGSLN

| Binder | phage ELISA signal ratio |
| --- | --- |
| WGWDEMLNDPEIMRIV | 7.71 |

Target: T4, SND1 650-910 TUDOR+SNase (domain begin …
Experiment: as above
Method: as §1

| Binder | phage ELISA signal ratio |
| --- | --- |
| WGWDEMLNDPEIMRIV | 8.1 |

Target: T5, TDRD1 261-449 TUDOR (domain begin …
Experiment: as above
Method: as §1

| Binder | phage ELISA signal ratio |
| --- | --- |
| WGWDEMLNDPEIMRIV | 10.8 |

Target: T6, ZGPAT 120-268 zf-CCCH+TUDOR (domain …
Experiment: as above
Method: as §1

| Binder | phage ELISA signal ratio |
| --- | --- |
| WGWDEMLNDPEIMRIV | 7.66 |

— the supplement of paper PMC7724964
